Records with an inconclusive call do not appear. Active and inactive are the calls of the source. Calls follow the shape of the dose curve; as a rule, active = well fitted inhibition curve with a large enough effect; inconclusive = small, poorly fitted or top-dose-only effect; inactive = flat fitted curve, though single readings scatter.
target: Calcium and integrin-binding protein 1 (Homo sapiens) (UniProt Q99828); test: Primary qHTS for Identification of Calcium Integrin Binding Protein 1 (CIB1) Competitor (AID 1508620); conditions: CIB1-GST / FITC-alphaIIb peptide fluorescence polarization; series mostly up to 114 µM; activity change, negative = inhibition: at the top concentration;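 also: GST tagged CIB1 binding a fluorescein labelled alphaIIb integrin peptide tracer; top concentration of the series differs between compounds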
In short: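 CIB1-GST (1 uM final) and compound incubated 15 min at room temperature before adding FITC-alphaIIb peptide tracer (100 nM final). Competition for binding read by fluorescence polarization (ex 480, em 540) after another 15 min at room temperature.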
% is scaled to controls: 0 for no effect and ±100 for the full control effect.

Calcium and integrin-binding protein 1 (Homo sapiens), sequence (Q99828 whole entry, looked up): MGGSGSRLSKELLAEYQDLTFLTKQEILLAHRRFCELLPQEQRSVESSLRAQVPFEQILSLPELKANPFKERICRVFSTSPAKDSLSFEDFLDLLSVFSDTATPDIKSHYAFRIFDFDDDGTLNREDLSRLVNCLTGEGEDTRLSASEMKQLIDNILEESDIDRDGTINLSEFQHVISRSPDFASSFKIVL

| SMILES | activity change, negative = inhibition |
| --- | --- |
| Cc1ccc(NC(=O)c2cnn3c(-c4ccccc4)cc(C)nc23)cc1 | 5.03% (inactive) |
| NC(=O)c1c(NC(=O)c2ccco2)sc2c1CCCC2 | -9.04% (inactive) |
| CCNC(=O)c1ccc(-c2ccc3ncnc(NCc4nccs4)c3c2)o1 | -17.2% (inactive) |
| O=C1CCCC2=C1C(c1[nH]ncc1Cl)N=C(Nc1nc3cc([S+](=O)([O-])N4CCCC4)ccc3o1)N2 (stereo not given) | 4.75% (inactive) |
| O=C(c1c(F)cccc1F)N1CCN(S(=O)(=O)c2ccc3c(c2)OCCO3)CC1 | 1.02% (inactive) |
| COc1ccc2ccccc2c1CN(C)CC(=O)Nc1ccc(N2CCOCC2)cc1 | -1.81% (inactive) |
| O=C(Nc1ccc2ccccc2c1)Nc1nnc(-c2cccnc2)s1 | 1.17% (inactive) |
| COc1ccc(C2Nc3ccccc3C(=O)N2Cc2ccco2)cc1COc1c(C(C)C)cccc1C(C)C (stereo not given) | 0.0739% (inactive) |
| Cc1c(C(=O)NCC2CCCO2)[nH]c2c1C(=O)CC(c1ccco1)C2 (stereo not given) | -3.97% (inactive) |
| O=C(CN1C(=O)N/C(=C\c2cn(-c3cccc(C(=O)O)c3)cn2)C1=O)Nc1ccccc1Cl | -6.35% (inactive) |
| OCC#CCSc1nnc(-c2cccc3ccccc23)o1 | 0.741% (inactive) |
| Cc1c(C(=O)O)[nH]c2c1C(=O)CC(c1ccco1)C2 (stereo not given) | -8.66% (inactive) |
| N#CN1CCC(NS(=O)(=O)c2ccc(C(F)(F)F)cc2)CC1 | 4.43% (inactive) |
| c1nc(NCC2CCCO2)c2ccc(-c3ccc4c(c3)OCO4)cc2n1 (stereo not given) | -7.79% (inactive) |
| O=C(Nc1cccnc1)c1ccco1 | -1.75% (inactive) |
| COc1ccnc(NC(=S)N2CCN(c3ccc(Cl)cc3Cl)CC2)c1 | -10.9% (inactive) |
| Cc1cc(C)n2ncc(C(=O)Nc3ccc(C)c(C)c3)c2n1 | 5.65% (inactive) |
| O=C(Nc1ccc2ccccc2c1)Nc1cccc(-c2ccncc2)n1 | 1.27% (inactive) |
| Cc1cc(C)nc(NC(=S)N2CCN(c3ccc(Cl)nn3)CC2)c1 | 0.476% (inactive) |
| CCOc1ccccc1-c1nnc2n1N=C(c1ccccc1OC)CS2 | 1.6% (inactive) |

| SMILES | activity change, negative = inhibition |
| --- | --- |
| CC(=O)NC(c1ccco1)c1cc(Cl)c2ccc(Cl)nc2c1O (stereo not given) | -16.3% (inactive) |
| Cc1ccc(OCCn2c(CCNC(=O)COc3ccccc3Br)nc3ccccc32)cc1 | 43.2% (inactive) |
| COc1ccc2c(=O)n3nc(Nc4ccc5c(c4)CCC5)sc3nc2c1 | 0.645% (inactive) |
| O=C(NCc1nnc(-c2cc3ccccc3[nH]2)s1)c1ccccc1 | 0.109% (inactive) |
| O=C(CCCCSc1nnc(-c2cccc3ccccc23)o1)Oc1ccc(F)cc1 | 6.14% (inactive) |
| Cc1cc(NC(=O)Nc2nnc(C3CCCCC3)s2)ccc1Cl | 1.31% (inactive) |
| Oc1ccc(CNc2ccccc2C(F)(F)F)c2cccnc12 | 18.7% (inactive) |
| Cc1ccc(-c2csc3ncnc(Sc4nnnn4C)c23)cc1 | 7.71% (inactive) |
| Cc1nc(-c2ccc(S(=O)(=O)Nc3ccc(C)c(C)c3)s2)cs1 | 3.06% (inactive) |
| Cc1cc(C)nc(NC(=S)N2CCN(c3cc(Cl)cc(Cl)c3)CC2)c1 | -8.39% (inactive) |
| CC(=O)NC(c1cc(Cl)c2ccccc2c1O)C1CC1 (stereo not given) | -0.272% (inactive) |
| O=[N+]([O-])c1cc(C(F)(F)F)ccc1N1CCN(C(=S)Nc2cc(Cl)ccn2)CC1 | 2.33% (inactive) |
| COc1cccc(C2C(C#N)=C(NC(=O)CCc3ccccc3)Oc3ccc4ccccc4c32)c1 (stereo not given) | 0.454% (inactive) |
| COc1ccc(C2Nc3ccccc3C(=O)N2Cc2ccccc2Cl)cc1COc1ccc(NC(C)=O)cc1 (stereo not given) | 6.11% (inactive) |
| CCOc1ccc(CCNC(=O)C2(c3ccccc3)CC2)cc1OCC | 11.9% (inactive) |
| COc1ccc(C2=Nn3c(nnc3-c3ccccc3OC)SC2)cc1 | -5.97% (inactive) |
| CC(C)(C)OC(=O)NC1CCN(c2nc(-c3ccc(Br)cc3)cs2)CC1 | 2.46% (inactive) |
| CC(=O)Nc1sc2c(c1-c1ccc3c(c1)OCCO3)CCNC2 | 3.07% (inactive) |
| CC(C)c1ccccc1-c1nc(NCc2ccc(-c3cccnc3)cc2)c2ccccc2n1 | 6.26% (inactive) |
| COc1ccc(-c2ccc(Nc3nc(-c4ccncc4)nc4ccccc34)cc2F)cc1F | 5.65% (inactive) |

Source: PubChem BioAssay (NCATS)
